PubChem BioAssay AID2384 (Southern Research Specialized Biocontainment Screening …, 2010)
Hit rate of the full screen: of about 2,300 compounds, about 1,100 (48%) were called active. So high a share suggests a set chosen from earlier hits. This is one part of the list. Results with a measured potency or affinity are listed apart. Values without a mark were called inactive. The rule behind the calls is not given here.

assay: S. typhi counter-screen signal inhibition – fluorescence, 4 h, counter-screen for PhoP regulon inhibitor project, dose response (AID 2384); settings: S. typhi GFP reporter counter-screen; series mostly up to 150 µM; inhibition: at the top concentration

Compound	inhibition [%]
COC(=O)c1cc2sccc2n1Cc1nc(-c2ccc(OC)cc2)oc1C	-18.1
O=C(CSc1nc2ncc(Cl)cc2[nH]1)NCC(=O)Nc1ccc(F)c(F)c1F	36
Nc1ncnc2nc(SCC(=O)Nc3cccc(C(F)(F)F)c3)[nH]c12	-1.35
c1cncc(CSc2ccc(-c3cccs3)nn2)c1	3.59
Cn1c(-c2ccc(CN3CCCCC3)o2)nc2ccccc21	5.64
CCN(CC)S(=O)(=O)c1ccc(/C(O)=C(\C#N)c2nc3ccccc3n2C)cc1	-35.8
COc1ccc(CNc2nc3ccccc3n2C)c(O)c1	9.23
CC1=C(c2ccccc2)SC2=NCCN21	12.6
COCc1[nH]nc2c1C(c1c(F)cccc1Cl)C(C#N)=C(N)O2 (centres undefined)	14.4
CC1(C)CC(N2CCN(c3ccccc3)CC2)=CC(=[N+]2CCCC2)C1	-5.38
CC1CCC[C@H](O)CCCCCc2cc(O)cc(O)c2C(=O)O1 (some centres undefined)	6.87
CC1=C(C#N)CCC(=O)N1Cc1c(C)cc(C)cc1C	-4.03
O=[N+]([O-])c1ccc(/C=N/NC(=S)Nc2ccc(Cl)cc2Cl)s1	35.1
Nn1cnnc1N/N=C\c1ccc(-c2ccccc2[N+](=O)[O-])o1	5.18
COc1ccc(CNC(=O)CCC(=O)N2C[C@H]3C[C@H](C2)c2cccc(=O)n2C3)cc1	13
Cc1cc(NS(=O)(=O)c2ccc(NC(=O)C(C)Oc3ccc4c(C)cc(=O)oc4c3)cc2)no1 (centres undefined)	15.6
COc1cc(OC)nc(NC(=O)C(C)C)n1	-27
CCNc1nc(N)nc(Oc2ccc(OCCOc3ccc(Cl)cc3Cl)nn2)n1	-7.02
COc1cc(/C=C/C(=O)O)cc2c1OCCO2	1.36
CCCC(CCC)C(=O)NCCN1CCOCC1	9.01

Compound	inhibition [%]
CCn1nccc1C(=O)Nc1cc(Cl)cc(Cl)c1	16.1
CCOC(=O)/C=C1/N(C)c2ccccc2C1(C)C	-0.1
O=Cc1ccc(O)cc1O	12.6
CCCOc1ccc(-c2cn3ccccc3n2)cc1	27.4
Cc1ccc(-c2noc(CN3CCCCC3)n2)cc1	-23.5
Cc1ccc2nsnc2c1S(=O)(=O)NCc1ccc2c(c1)OCO2	-30.8
Cc1[nH]nc2c1C(c1ccc(-c3ccccc3C#N)o1)C(C#N)=C(N)O2 (centres undefined)	-6.53
COc1ccc(NC(=O)CN(C)S(=O)(=O)c2ccc(Cl)cc2)cc1Cl	-14.6
O=C(NCc1cccnc1)c1ccc(COc2ccc(Cl)cc2)cc1	-28.3
Cn1cc(S(=O)(=O)NCC2CCCO2)c(=O)n(C)c1=O (centres undefined)	19.2
C[C@]1(OC(=O)/C=C/c2ccccc2)C[C@@H](O)[C@]2(O)C=CO[C@@H](O[C@@H]3O[C@H](CO)[C@@H](O)[C@H](O)[C@H]3O)[C@@H]21	6.78
CC(=O)c1cccc(NC(=S)NNC(=O)c2ccco2)c1	21.6
O=C(/C=C/c1ccccc1)NNC(=O)c1ccco1	-2.38
O=C(/C=C/c1ccco1)NC(=S)Nc1cccc(-c2nc3ccccc3o2)c1	-13.3
O=C(NC(=S)Nc1c(F)cc(F)cc1Br)c1ccc2c(c1)OCCO2	-19
COc1ccc(C(C(=O)Nc2ccc(C(C)C)cc2)N(Cc2ccco2)C(=O)CC2NC(=O)NC2=O)cc1 (centres undefined)	-0.89
Nc1nc(=S)c2[nH]cnc2[nH]1	32.3
COc1ccc(C2C3=C(CC(C)(C)CC3=O)Nc3cc4c(cc32)OCO4)cc1 (centres undefined)	-48.3
O=C(CSc1ccccc1)N1CCC(N2CCC(C(=O)N3CCCC3)CC2)CC1	-12.2
C[C@@H](C(=O)NC1CCCC1)N1C(=O)N2CCc3c([nH]c4ccccc34)[C@@]2(C)C1=O	-17.4

Compound	inhibition [%]
CCOC(=O)c1cccc(NC(=O)C2CCC(CNc3c(N4CCOCC4)c(=O)c3=O)CC2)c1 (centres undefined)	-22.3
CCc1ccc(C(=O)CC2(O)C(=O)N(CN3CCOCC3)c3ccccc32)cc1 (centres undefined)	13.2
CCN1CCN(C2=C(NS(=O)(=O)c3ccc(Br)cc3)C(=O)c3ccccc3C2=O)CC1	17.3
O=C(C[n+]1cn(C(F)F)c2ccccc21)c1ccc(Br)cc1	-14.8
CC(=O)C1=C(O)C(=O)N(CCN2CCOCC2)C1c1ccccc1 (centres undefined)	10.7
COc1ccc(C(=O)N2CCN(C(=O)Cc3ccccc3)CC2)cc1OC	-1.09
O=C(c1cccs1)N1CCC(N2CCN(c3ccccc3)CC2)CC1	-17.6
CCN1CCN(c2cc(C)c3cc(NC(=S)N4CCN(c5ccccc5F)CC4)ccc3n2)CC1	35.7
Cn1c(=NC(=O)COc2ccccc2)sc2cccc(F)c21	0.24
Cc1cc(NC(=O)/C=C/C(=O)N(c2ccccc2C)C(C(=O)NC2CCCC2)c2ccc(F)cc2)no1 (centres undefined)	6.86
CC(=O)c1c(N2CCN(c3cccc(Cl)c3)CC2)nc(=S)n(-c2ccccc2)c1C	-38.1
Cc1ccc(NC(=O)c2cc(NC(=O)CCCC(=O)O)ccc2Cl)cc1Cl	-19.6
O=C(Cc1ccccc1)NCC(=O)Nc1cccc(Cl)c1	6.95
NC(=O)SCC(=O)Nc1ccc(Cl)c(Cl)c1	32
CCc1cccc(NC(=O)CSC2=NS(=O)(=O)c3ccccc32)c1	7.63
O=C(Nc1ccc(Cl)cc1)N1CCOC12CCC1(CC2)OCCO1	7.84
Cc1cnc(C(=O)OCC(=O)Nc2cccc(Cl)c2)cn1	0.83
O=C(COc1ccc(Cl)cc1)Nc1cccc(-c2ccc3nncn3n2)c1	-14.3
CCOC(=O)c1ccc(NC(=O)CSC(=S)N2CCOCC2)cc1	-22.6
